ssDAF12 agonist: S. stercoralis DAF-12 nuclear receptor activators, primary screen, cell-based, luminescence, HEK293, GRIP1 co-expression, lit1-tk-luc | AID 652126, 2013 | 370,000 tested, 1% active | HEK293 ssDAF-12/GRIP1 lit1-tk-luc reporter; % of 3 µM dafachronic acid response | activation, % at 6.8 µM;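 active means activation above the mean over all tested compounds plus 3 SD, cut at about 0.9% in these data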;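 further: 0% = DMSO-only wells and 100% = 3 µM delta7-dafachronic acid wells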
DAX1 inh-1: DAX1 (NR0B1) inhibitors, primary screen, cell-based, HEK293, Gal4-DAX1, luciferase luminescence. Nuclear receptor subfamily 0 group B member 1 (Homo sapiens), P51843. HEK293 Gal4-DAX1 luciferase reporter. inhibition, % at 6.75 µM. 340,000 tested, 0.99% active;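 active means inhibition above the mean over all tested compounds plus 3 SD, cut at about 4.2% in these data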;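 further: 0% = DAX1-transfected cells with DMSO and 100% = empty-vector control cells with DMSO; inhibition shows as a rise in luminescence from relieved DAX1 repression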
Target sequence (P51843 207-470 limits assumed): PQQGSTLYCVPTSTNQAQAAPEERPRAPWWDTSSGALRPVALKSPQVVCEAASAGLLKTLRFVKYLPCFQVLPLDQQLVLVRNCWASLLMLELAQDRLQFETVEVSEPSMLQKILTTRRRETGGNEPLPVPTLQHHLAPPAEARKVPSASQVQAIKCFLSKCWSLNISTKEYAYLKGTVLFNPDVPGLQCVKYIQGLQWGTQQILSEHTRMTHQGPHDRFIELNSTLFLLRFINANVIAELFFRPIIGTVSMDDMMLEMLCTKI
hcDAF-12 act: H. contortus DAF-12 nuclear receptor activators, primary screen, cell-based, luminescence, HEK293, lit1-tk-luc reporter | HEK293 hcDAF-12 lit1-tk-luc reporter; 0% DMSO, 100% Δ7-dafachronic acid | activation, % at 6.8 µM | 370,000 tested, 1.4% active | AID 652067, 2013;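 active means activation above the mean of all tested compounds plus 3 SD, cut at about 5.5% in these data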;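 further: 100% = response to 3 µM Δ7-dafachronic acid high control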
hgDAF12 agonist: H. glycines DAF-12 receptor agonists, primary screen, cell-based, luminescence, HEK293, GAL4 fusion, UAS-luciferase | HEK293 GAL4-hgDAF12 UAS-luciferase reporter, agonist luminescence; normalized to butyrate control | AID 687014, 2013 | Nuclear hormone receptor DAF-12 (Heterodera glycines), GAL4 fusion | activation, % at 6.8 µM | 370,000 tested, 1.8% active;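 active means activation above a cutoff set at the mean of all screened compounds plus 3 SD, cut at about 10% in these data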;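 further: 0% = DMSO wells and 100% = sodium butyrate wells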
DAX1 inh-2: DAX1 (NR0B1) inhibitors on StAR promoter, primary screen, cell-based, luminescence, SF-1 (NR5A1), full-length DAX-1. HEK293T StAR-luciferase reporter, SF-1/DAX-1 repression relief. inhibition, % at 6.8 µM. 370,000 tested, 1.1% active;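 active means inhibition above the mean over all tested compounds plus 3 SD, cut at about 3.6% in these data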;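 further: 0% = DAX-1 cells with DMSO and 100% = cells lacking DAX-1 with DMSO; higher inhibition means more luminescence from relief of DAX-1 repression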
* marks the source's active call; other numbers are inactive results; . = no result shown; ! = not confirmed by another sample. Most compounds without a hit are left out; they make up all but 4.1% or so of the library.

SMILES	ssDAF12 agonist	DAX1 inh-1	hcDAF-12 act	hgDAF12 agonist	DAX1 inh-2
O=C(/C=C/c1ccccc1)Nc1cccnc1Cl	1.8*	2	2	10	2
COc1cc(C2NC(=S)NC(C)=C2C(=O)Nc2ccc(C)cc2)ccc1O (centres undefined)	0	2	3	11*	2
Cc1ccc(NC(=O)c2ccc3nc[nH]c3c2)cc1C	0	2	5.9*	9	3
COCC(=O)/C=C1\Sc2ccccc2N1C	-1	-1	-3	-16	0
CCCC(C)c1nc(C(N)=O)c2[nH]c(=O)n(-c3ccc(OC)c(OC)c3)c2n1 (centres undefined)	-1	-1	-2	-3	-1
O=c1c2ccccc2oc2ccc(Oc3ccccc3)cc12	0	5.1*	3	9	2
O=C(COC(=O)CNC(=O)c1ccccc1)Nc1ccc2c(c1)OCO2	-2	0	-1	3	0
O=C(N/N=C/c1ccc(OC2CSC2)cc1)c1ccccc1	0	2	2	5	4.2*
O=C(NCc1ccccc1)c1ccc(-c2ccccc2F)o1	0.9*	3	1	10	3
CCCCNC(=O)C[C@@H]1C(=O)N2CCCC3=C2[C@@]1(C(=O)OC)CCCC3	-1	.	1	0	0
Cc1cccc(N2CCN(C(=O)COc3ccc4c(c3)CCC4)CC2)c1C	-1	0	0	0	1
COc1ccc2nc(SCC(=O)C(C)(C)C)[nH]c2c1	-1	4.5*	1	8	0
Cc1noc(C)c1NC(=O)N(C)C[C@H]1OCCCC[C@@H](C)Oc2ccc(NC(=O)Nc3ccc(F)cc3)cc2C(=O)N([C@@H](C)CO)C[C@H]1C	-2	5.1*	-1	-1	0
[O-][n+]1cccc2c(Br)cc(Br)c(O)c21	-1	4.5*	2	1	0
CN(C)S(=O)(=O)N1CCc2ccccc2C1	0	4.3*	-1	3	-1
S=C(NCc1ccccc1Cl)Nc1ccccc1Cl	-1	7.4*	-1	5	0
Cc1ccc(C(=O)Cn2nnc3ccccc32)cc1	0	0	3	11*	2
COc1ccc(-c2nc(Cn3c(SCc4cccc(F)c4)nc4ccncc43)c(C)o2)cc1OC	-2	-1	-2	0	-1
CCOc1ccc(C(=O)Nc2cccc(C)n2)cc1	1.1*	-2	5	7	4.0*
CCSc1nnc(NC(=O)c2ccc3nc[nH]c3c2)s1	-1	2	2	13*	1
CCOc1ccc(C(C)C)cc1S(=O)(=O)n1ccnc1C	-1	3	0	-1	0
C[C@H](O)[C@@H]1C(=O)N2CCc3c([nH]c4c(-c5ccccc5)cccc34)[C@@H]2C[C@@H]1N(C)C(=S)Nc1ccc(C#N)cc1	-1	.	0	0	0
CCNC(=O)C1(C)CCN(C(=O)C(c2ccccc2)c2ccccc2)C1 (centres undefined)	-1	.	-1	1	0
O=C(COC(=O)c1ccc([N+](=O)[O-])o1)Nc1ccc(F)cc1	-1	-1	0	0	-2
Cc1cccc2sc(NC(=O)[C@@H]3CCCN3C(=O)c3cccs3)nc12	-1	0	1	2	0
Cc1ccccc1OCCNC(=O)/C=C/c1ccccc1	-1	-1	-2	4	1
CCN(C(=O)C1CCCN1S(=O)(=O)c1cccnc1)c1ccccc1 (centres undefined)	-1	.	1	-2	1
COc1ccc(/C=N/NC(=O)c2ccccc2OC)cc1COc1ccc(C)cc1	1	2	5.6*	1	1
COc1cc(NS(=O)(=O)c2cc3[nH]c(=O)c(=O)[nH]c3cc2C)cc(OC)c1OC	-1	4.8*	5	-2	1

High-throughput results (PubChem BioAssay)
